In all, about 5,500 compounds went through this assay and about 2,000 (36%) were called active. Another 18% or so got no clear call; they are omitted. Rule as the data show it: active = normalized growth mostly below about 0.91 (no sharp cut-off); inconclusive = no clear call, values can overlap the other calls; inactive = mostly above about 0.92. The list shows a part of the results.
Assay: chemical genetic growth profiling, strain panel (AID 1159580);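 also: tested at 20 µM; growth read once vehicle control cultures reached saturation at 30 °C; 1 = growth at the plate median or of vehicle wells; lower values mean less growth of the strain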
Conditions: S. cerevisiae deletion strains, growth OD

Measured: normalized growth

CC(=O)OC[C@H]1O[C@@H](Oc2cc(OC(C)=O)c3c(=O)cc(-c4ccc(OC(C)=O)cc4)oc3c2)[C@H](OC(C)=O)[C@@H](OC(C)=O)[C@@H]1OC(C)=O
inactive: locus YAL021C, strain ccr4, stronger effect = lower value 1.04 | locus YAL026C, strain drs2, stronger effect = lower value 1 | locus YAL030W, strain snc1, stronger effect = lower value 1.01 | locus YBL061C, strain skt5, stronger effect = lower value 0.981 | locus YBR009C, strain hhf1, stronger effect = lower value 0.998 | locus YBR023C, strain chs3, stronger effect = lower value 0.999 | locus YBR171W, strain sec66, stronger effect = lower value 0.981 | locus YBR231C, strain swc5, stronger effect = lower value 0.955 | locus YBR279W, strain paf1, stronger effect = lower value 0.997 | locus YCL011C, strain gbp2, stronger effect = lower value 1 | locus YCL016C, strain dcc1, stronger effect = lower value 1.06 | locus YCL069W, strain vba3, stronger effect = lower value 0.979 | locus YCR088W, strain abp1, stronger effect = lower value 0.989 | locus YDL005C, strain med2, stronger effect = lower value 0.977 | locus YDL040C, strain nat1, stronger effect = lower value 1.02 | locus YDR001C, strain nth1, stronger effect = lower value 1 | locus YDR069C, strain doa4, stronger effect = lower value 0.953 | locus YDR137W, strain rgp1, stronger effect = lower value 1.09 | locus YDR159W, strain sac3, stronger effect = lower value 0.963 | locus YDR195W, strain ref2 0.936 | locus YDR297W, strain sur2, stronger effect = lower value 0.988 | locus YDR334W, strain swr1, stronger effect = lower value 0.979 | locus YDR335W, strain msn5, stronger effect = lower value 0.989 | locus YDR392W, strain spt3, stronger effect = lower value 0.966 | locus YEL003W, strain gim4, stronger effect = lower value 0.979 | locus YEL037C, strain rad23, stronger effect = lower value 0.986 | locus YEL061C, strain CIN8 (second series), stronger effect = lower value 0.999 | locus YER015W, strain faa2, stronger effect = lower value 1 | locus YER016W, strain bim1, stronger effect = lower value 1.02 | locus YER111C, strain swi4, stronger effect = lower value 1.03 | locus YER155C, strain BEM2 (second series), stronger effect = lower value 0.985 | locus YFR010W, strain ubp6, stronger effect = lower value 0.975 | locus YGL167C, strain pmr1, stronger effect = lower value 0.992 | locus YGL173C, strain kem1, stronger effect = lower value 0.973 | locus YGL227W, strain vid30, stronger effect = lower value 0.995 | locus YGL240W, strain doc1, stronger effect = lower value 0.983 | locus YGL253W, strain hxk2, stronger effect = lower value 0.968 | locus YHR013C, strain ard1, stronger effect = lower value 1.01 | locus YHR027C, strain rpn1, stronger effect = lower value 1.01 | locus YHR142W, strain chs7, stronger effect = lower value 1.02 | locus YJL092W, strain hpr5, stronger effect = lower value 0.995 | locus YJL095W, strain BCK1 (second series), stronger effect = lower value 1.04 | locus YJL115W, strain asf1, stronger effect = lower value 0.98 | locus YJL129C, strain trk1, stronger effect = lower value 0.984 | locus YJL154C, strain vps35, stronger effect = lower value 0.98 | locus YJL164C, strain tpk1, stronger effect = lower value 1.02 | locus YJL166W, strain qcr8, stronger effect = lower value 0.989 | locus YJL187C, strain SWE1, stronger effect = lower value 1 | locus YKL160W, strain elf1, stronger effect = lower value 1.02 | locus YKR026C, strain gcn3, stronger effect = lower value 0.977 | locus YKR091W, strain srl3, stronger effect = lower value 0.999 | locus YLL001W, strain dnm1, stronger effect = lower value 0.947 | locus YLL026W, stronger effect = lower value 0.99 | locus YLL041C, strain sdh2, stronger effect = lower value 0.991 | locus YLR027C, strain aat2, stronger effect = lower value 0.981 | locus YLR221C, strain rsa3, stronger effect = lower value 0.971 | locus YLR258W, strain gsy2, stronger effect = lower value 1.01 | locus YLR262C, strain YPT6 (second series), stronger effect = lower value 0.998 | locus YLR320W, strain mms22, stronger effect = lower value 0.993 | locus YLR342W, strain FKS1, stronger effect = lower value 0.985 | locus YLR357W, strain rsc2, stronger effect = lower value 0.967 | locus YLR370C, strain arc18, stronger effect = lower value 0.981 | locus YLR384C, strain iki3, stronger effect = lower value 0.965 | locus YML120C, strain ndi1, stronger effect = lower value 0.998 | locus YMR058W, strain fet3, stronger effect = lower value 0.994 | locus YMR125W, strain sto1, stronger effect = lower value 1 | locus YMR129W, stronger effect = lower value 0.987 | locus YMR205C, strain PFK2, stronger effect = lower value 1.01 | locus YMR231W, strain pep5, stronger effect = lower value 0.969 | locus YNL071W, strain lat1, stronger effect = lower value 0.998 | locus YNL209W, strain ssb2, stronger effect = lower value 1 | locus YNL248C, strain rpa49, stronger effect = lower value 0.961 | locus YNL322C, strain KRE1 (second series), stronger effect = lower value 1.01 | locus YNR049C, strain mso1, stronger effect = lower value 0.989 | locus YOR001W, strain rrp6, stronger effect = lower value 0.953 | locus YOR070C, strain gyp1, stronger effect = lower value 1.06 | locus YOR080W, strain dia2, stronger effect = lower value 0.98 | locus YOR083W, strain WHI5, stronger effect = lower value 1.03 | locus YOR106W, strain vam3, stronger effect = lower value 1.01 | locus YOR265W, strain rbl2, stronger effect = lower value 0.992 | locus YOR270C, strain vph1, stronger effect = lower value 0.958 | locus YOR290C, strain snf2, stronger effect = lower value 1.12 | locus YPL051W, strain arl3, stronger effect = lower value 0.981 | locus YPL078C, strain atp4, stronger effect = lower value 1.03 | locus YPL106C, strain sse1, stronger effect = lower value 1.01 | locus YPL240C, strain hsp82, stronger effect = lower value 0.989
